High-throughput results as filed in PubChem.
HP1b binding inh: HP1-beta chromodomain-methylated histone interaction inhibition; P83916; AlphaScreen HP1-beta / biotin-H3K9me3 peptide binding; AID 540317; Potency, µM (highest dose often 114 µM), hits mostly inhibitors; hit rate 0.56% among 390,000; note: nearly all actives have a fitted effect of over 70% in size
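HP1-beta protein (50 nM final) preincubated 30 min at room temperature with biotinylated H3(1-18)K9me3 peptide (50 nM) in PBS pH 7.4, 0.01% Tween-20, then compound added for 30 min. AlphaScreen streptavidin donor/nickel chelate acceptor beads (10 ug/mL final), 30 min dark, luminescence read.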
L3MBTL1 inh: blocks human L3MBTL1 | AlphaScreen L3MBTL1–H3K9me1 peptide binding | hit rate 0.66% among 230,000 | Q9Y468 | Potency, µM (highest dose often 57.1 µM), most hits filed as inhibitors | AID 485360; note: nearly all actives have a fitted effect of over 60% in size
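Read-out is AlphaScreen signal from streptavidin donor and nickel chelate acceptor beads (10 ug/mL final each) bridging L3MBTL1 (50 nM) and biotinylated K9-monomethylated H3(1-15) peptide (75 nM), after 30 min compound exposure at room temperature.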
G9a block: inhibitors of human histone lysine methyltransferase G9a | G9a H3K9 monomethylation, AlphaScreen, 2 h | hit rate 8.8% among 350,000 | Potency, µM (doses to about 102 µM), usual class: inhibitors | Q96KQ7; note: nearly all actives have a fitted effect of over 75% in size
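Methyltransferase reactions run at room temperature for 2 h (20 nM enzyme, 500 nM biotin-H3K9 peptide, 20 uM SAM) after a 15 min compound preincubation; product detected by AlphaScreen beads and anti-H3K9me1 antibody.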
JMJD2A Tudor inh: JMJD2A Tudor domain (human) inhibition. AID 504339. O75164. AlphaScreen JMJD2A-Tudor / H3K4me3 peptide binding. hit rate 4.4% among 390,000. Potency, µM (titrated, usually from 114 µM), actives largely listed as inhibitors; note: nearly all actives have a fitted effect of over 50% in size
BAZ2B inh: inhibitors of human BAZ2B bromodomain | AID 504333 | Q9UIF8 | AlphaScreen BAZ2B-H3K14Ac peptide displacement | hit rate 4.4% among 360,000 | Potency, µM (doses to about 114 µM), usual class: inhibitors; note: nearly all actives have a fitted effect of over 60% in size
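Inhibition is scored as reduced AlphaScreen emission. The BAZ2B/b-H3(5-23)K14Ac complex (50 nM each) in PBS pH 7.4, 0.01% Tween-20 meets compound (up to 110 uM) for 30 min at RT before bead addition.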
Each line names hits and unclear results; the compound was inactive in the other large screens. An excerpt weighted towards active compounds, which were near 11% of everything screened. Calls come from the whole dose curve; as a rule, active = well fitted inhibition curve with a large enough effect; inconclusive = small, poorly fitted or top-dose-only effect; inactive = no such curve, though single readings can be large or run the other way.

COc1ccc(OCCCCn2c(-c3ccc(Cl)cc3)nc3ccccc3c2=O)cc1	none (no result: L3MBTL1 inh)
COCC(=O)Nc1ccc(C(C)C)cc1	none (no result: L3MBTL1 inh)
COc1ccc(N2CCN(C(=O)CN(c3ccccc3)S(=O)(=O)c3ccc(OC)cc3)CC2)cc1	HP1b binding inh inconclusive, G9a block 10µM, JMJD2A Tudor inh 56µM, BAZ2B inh inconclusive (no result: L3MBTL1 inh)
CCc1ccc(NC(=O)C2CCCN(S(=O)(=O)c3ccc4c(c3)oc(=O)n4C)C2)cc1 (stereo unspecified)	none (no result: L3MBTL1 inh)
CCOC(=O)C(c1ccccc1)C(Nc1ccc(F)cc1)c1ccccn1 (stereo unspecified)	none
CCOc1ccc(C2NC(=O)C(C#N)=C(S)N2c2ccc(OC)cc2)cc1OC (stereo unspecified)	G9a block inconclusive
O=C1ON=C(c2ccccc2)/C1=C/c1ccc(O)cc1	G9a block 50µM
Cc1ccc(S(=O)(=O)N2CCN(c3nc(-c4cncnc4)nc4ccccc34)CC2)cc1	none (no result: L3MBTL1 inh, G9a block, BAZ2B inh)
NC(=O)C1C(=O)c2ccccc2C1(C[N+](=O)[O-])c1ccccc1 (stereo unspecified)	none (no result: L3MBTL1 inh, G9a block, BAZ2B inh)
CC1(C)CCC/C(=C\c2ccccc2)C1=O	none
O=C1NC(=S)N/C1=C/c1cc([N+](=O)[O-])ccc1O	G9a block 11µM (no result: L3MBTL1 inh)
CCOCCCNC(=O)C(c1ccc(Cl)cc1)N(Cc1ccc2c(c1)OCO2)C(=O)c1ccccc1O (stereo unspecified)	none (no result: L3MBTL1 inh)
COc1cccc(C2Nc3cc(Cl)c(S(N)(=O)=O)cc3S(=O)(=O)N2)c1 (stereo unspecified)	JMJD2A Tudor inh 50.1µM (no result: L3MBTL1 inh)
COc1ccc(S(=O)(=O)Nc2c(O)c3ccccc3oc2=O)cc1	none (no result: L3MBTL1 inh)
Oc1ccc(CN2CCc3ccccc3C2)c2cccnc12	G9a block inconclusive, JMJD2A Tudor inh 10µM, BAZ2B inh 5.6µM (no result: L3MBTL1 inh)
O=C(NCc1n[nH]c(=S)n1-c1ccccc1)c1cccs1	G9a block 22µM, JMJD2A Tudor inh 16µM
CCCc1ccc(OCC(=O)Nc2sc3c(c2C(=O)OC)CCCCC3)cc1	G9a block inconclusive (no result: L3MBTL1 inh)
COc1cccc(C(=O)NCC(c2ccc(N(C)C)cc2)N2CCc3ccccc32)c1OC (stereo unspecified)	HP1b binding inh inconclusive, JMJD2A Tudor inh 10µM, BAZ2B inh 14µM (no result: L3MBTL1 inh)
CCSc1nc(O)cc(=O)[nH]1	none (no result: L3MBTL1 inh)
C[C@@H]1C(SC2Cn3cnc[n+]3C2)=C(C(=O)[O-])N2C(=O)[C@H]([C@@H](C)O)[C@@H]12 (stereo partly specified)	none (no result: HP1b binding inh, L3MBTL1 inh, JMJD2A Tudor inh, BAZ2B inh)
CC(C)(CNC(=O)CCNC(=O)c1ccc(Br)cc1)N1CCOCC1	none
O=C1CCc2cc(S(=O)(=O)Nc3ccncc3)ccc2N1	none (no result: HP1b binding inh, L3MBTL1 inh, G9a block, BAZ2B inh)
CCc1cccc(NC(c2nnc(-c3ccccc3)o2)c2ccc(F)cc2Cl)c1 (stereo unspecified)	none (no result: L3MBTL1 inh)
Cc1cc(N(C)C)ccc1N=Nc1ccc2ncccc2c1	HP1b binding inh 8.9µM, L3MBTL1 inh 8.9µM, JMJD2A Tudor inh 6.3µM, BAZ2B inh 3.2µM
COc1ccc(/C(O)=C2/C(=O)C(=O)N(Cc3ccco3)C2c2cccs2)cc1 (stereo unspecified)	BAZ2B inh inconclusive
CC(C)c1ccc(NC(=S)NNC(=O)c2cccnc2)cc1	G9a block 32µM
O=c1[nH]c(CN2CCN(c3ccc(F)cc3)CC2)nc2ccccc12	none
Cc1cc(F)ccc1S(=O)(=O)N1CCC2(CC1)OCCN2S(=O)(=O)c1cccs1	none
CN(C)S(=O)(=O)c1cccc(NC(=S)NC(=O)c2ccco2)c1	G9a block 40µM, JMJD2A Tudor inh inconclusive
CC(=O)Nc1ccc(N=C(C2=C(O)c3ccccc3C2=O)c2ccccc2)cc1	HP1b binding inh inconclusive, G9a block 40µM, JMJD2A Tudor inh 56µM, BAZ2B inh 40µM
CCOC(=O)c1cc(-c2ccc(OC)cc2)n(CCC(=O)NCc2ccccc2OC)c1C	G9a block inconclusive, BAZ2B inh inconclusive (no result: L3MBTL1 inh)
COc1ccc(CC(=O)NNC(=O)CSc2nnc(C)n2-c2ccccc2)cc1	G9a block inconclusive
COc1ccc(CNC(=O)CSc2nnc(C)c3c(C)n(-c4ccccc4)nc23)c(OC)c1	none (no result: L3MBTL1 inh)
Nc1ccc(N2CCN(C(=O)c3cccs3)CC2)cc1	G9a block 1.41µM, BAZ2B inh inconclusive (no result: L3MBTL1 inh)
N/C(=N\OC(=O)N1c2ccccc2Sc2ccccc21)c1ccccc1	G9a block 45µM, JMJD2A Tudor inh inconclusive, BAZ2B inh inconclusive
O=C(c1cccnc1)C1Cc2ccccc2C1=O (stereo unspecified)	G9a block 40µM, BAZ2B inh inconclusive
COCCNC(=O)CCCn1c(SCC(=O)Nc2ccc(F)cc2)nc2c(sc3ccccc32)c1=O	none (no result: L3MBTL1 inh)
CCOC(=O)c1ccc(N2CCN(c3cc(Cl)ccc3C)CC2)c(NC(=O)Nc2cccc(OC)c2)c1	none (no result: L3MBTL1 inh)
COc1ccc(NC(=O)N(C)C[C@H]2Oc3ccc(NC(=O)CCN4CCOCC4)cc3C(=O)N([C@H](C)CO)C[C@@H]2C)cc1	none (no result: G9a block, BAZ2B inh)
Nc1ccn([C@@H]2O[C@H](CO)[C@@H](O)[C@H]2O)c(=O)n1	none (no result: L3MBTL1 inh, G9a block, BAZ2B inh)
CC(=O)c1[nH]c(C)c(C(=O)NCc2ccc(Cl)cc2)c1C	none (no result: L3MBTL1 inh)
Cc1ccc2c(c1)C(c1ccc(F)cc1)N(C(=O)COc1ccc(Cl)cc1Cl)CC(=O)N2 (stereo unspecified)	none (no result: L3MBTL1 inh)
COCCN(CCOC)c1ncc(Cl)c(C(=O)c2c(C)cc3ccccn23)n1	G9a block 40µM
c1ccc(C[n+]2cccc3c4ccccc4ccc32)cc1	none (no result: G9a block)
CCOc1ccc(NC(=O)Cn2cc(C(=O)c3ccc(OCC)cc3)c(=O)c3cc4c(cc32)OCCO4)cc1	none (no result: L3MBTL1 inh)
CCCc1cc(=O)[nH]c(Nc2ccc(N3CCCCC3)cc2)n1	HP1b binding inh inconclusive, G9a block 8.9µM, JMJD2A Tudor inh 50µM, BAZ2B inh 50µM
Cn1cccc1Cc1nnc(SCC(=O)NC2CCCC2)n1-c1ccc(F)cc1	G9a block 71µM (no result: L3MBTL1 inh)
O=[S+]([O-])(c1ccc2ncsc2c1)N1CCN([S+](=O)([O-])c2c(F)cccc2F)CC1	none (no result: HP1b binding inh, L3MBTL1 inh, G9a block, BAZ2B inh)
Cc1ccc(/C=N/NC(=O)c2c(-c3ccccc3)noc2C)c(O)c1	none (no result: HP1b binding inh, L3MBTL1 inh, JMJD2A Tudor inh)
CNCCCC1Sc2ccccc2Oc2ccccc21 (stereo unspecified)	G9a block 7.9µM, JMJD2A Tudor inh 8.9µM, BAZ2B inh inconclusive
Cc1ccc(C(=O)NC(=S)NNC(=O)COc2ccccc2C)cc1	G9a block 3.5µM, JMJD2A Tudor inh 22µM
COc1cccc(C(=O)NCC(c2ccc(N(C)C)cc2)N2CCc3ccccc32)c1 (stereo unspecified)	HP1b binding inh 10µM, G9a block 10µM, JMJD2A Tudor inh 7.9µM, BAZ2B inh 7.9µM (no result: L3MBTL1 inh)
CCOC(=O)CSC1=C(C#N)C(=O)NC(c2ccc(OC)cc2)S1 (stereo unspecified)	G9a block inconclusive, JMJD2A Tudor inh 25µM, BAZ2B inh 50µM (no result: L3MBTL1 inh)
Cc1ccc(Nc2nc(-c3ccc(O)c(O)c3)cs2)nc1	HP1b binding inh inconclusive, G9a block 16µM, JMJD2A Tudor inh 32µM, BAZ2B inh 40µM
Cc1ccc(NS(=O)(=O)c2ccc3c(c2)NC(=O)CC(=O)N3)cc1C	none
COc1ccc(CNC(=O)CSc2nnc(-c3ccc(NC(C)=O)cc3)n2C)cc1	none (no result: L3MBTL1 inh)
CCC(C)NC(=O)c1c(N)n(/N=C/c2cccnc2)c2nc3ccccc3nc12 (stereo unspecified)	none
Cc1nn(C)cc1/C=N\NC(=O)c1ccc2c(c1)c(C)c(C)n2Cc1ccccc1	JMJD2A Tudor inh 56.2µM, BAZ2B inh 44.7µM (no result: L3MBTL1 inh)
NCc1cn(Cc2ccccc2)nc1-c1ccccc1	none (no result: L3MBTL1 inh, G9a block, BAZ2B inh)
